“And” between values parts separate entries of the source, which are not always exact repeats. Equal entries are not always repeated. Results filed as inconclusive are left out. A call without a number means that no potency is given here. The source holds several records for some structures; these can differ, active in one and inactive in another. The source made the active and inactive calls. Unless noted, the call rests on the fitted dose curve; in most records, active means well fitted curve in the direction sought with a large enough effect in the repeat runs; inconclusive means weak or mixed curves; inactive means no such curve, though single readings can be large; an effect the other way counts as inactive or inconclusive.
Assays:
[1] = A CellTox Green Cytotoxicity Assay to monitor cytotoxicity in HepG2 cells - 8 hour (AID 1224890); further: nearly all actives have a fitted effect of over 45% in size
Outline: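 Nonlytic assay: viable cells exclude the dye, so fluorescence scales with cell death. HepG2 at 600 cells/well, compounds added after 5 h, signal read across 40 h.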

[2] = qHTS assay to identify small molecule antagonists of the estrogen receptor alpha (ER-alpha) signaling pathway using the BG1 cell line in the presence of 0.1 nM 17-beta-estradiol - cell viability counter screen (AID 1259241); further: nearly all actives have a fitted effect of over 40% in size
Outline: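 The cell line endogenously expresses full-length ER-alpha and carries four EREs driving luciferase. Cells are cultured 5 days hormone-free, treated 22 hr with compounds and 0.1 nM estradiol, then viability is read by fluorescence.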

[3] = target: Estrogen receptor (Homo sapiens) (UniProt P03372); assay: qHTS assay to identify small molecule antagonists of the estrogen receptor alpha (ER-alpha) signaling pathway using the BG1 cell line in the presence of 0.1 nM 17-beta-estradiol (AID 1259244); further: nearly all actives have a fitted effect of over 50% in size; further: potency means the concentration at half of the fitted maximal effect
Sequence of Estrogen receptor (Homo sapiens) (P03372 whole entry, looked up): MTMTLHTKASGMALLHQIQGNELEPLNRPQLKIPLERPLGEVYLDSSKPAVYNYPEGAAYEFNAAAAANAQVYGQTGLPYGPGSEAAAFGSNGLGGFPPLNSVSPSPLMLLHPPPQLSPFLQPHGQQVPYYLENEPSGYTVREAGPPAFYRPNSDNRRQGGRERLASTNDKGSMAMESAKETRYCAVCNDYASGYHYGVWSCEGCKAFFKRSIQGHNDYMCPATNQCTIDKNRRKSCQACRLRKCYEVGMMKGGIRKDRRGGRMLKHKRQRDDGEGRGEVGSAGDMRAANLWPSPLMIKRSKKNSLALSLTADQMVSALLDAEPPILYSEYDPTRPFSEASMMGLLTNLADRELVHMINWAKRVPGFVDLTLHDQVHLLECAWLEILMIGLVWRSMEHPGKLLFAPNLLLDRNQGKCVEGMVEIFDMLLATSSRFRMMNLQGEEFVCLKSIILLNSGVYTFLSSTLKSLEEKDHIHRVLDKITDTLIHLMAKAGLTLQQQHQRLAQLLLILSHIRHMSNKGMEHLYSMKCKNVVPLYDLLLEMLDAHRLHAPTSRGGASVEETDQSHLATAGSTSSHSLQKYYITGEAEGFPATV
Outline: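 VM7Luc4E2; 4xERE-luciferase; 0.1 nM E2 final; 22 h co-incubation, 37C; ONE-Glo luminescence after 30 min at room temperature.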

[4] = qHTS assay to identify small molecule HDAC inhibitors (AID 1259364); further: potency means the concentration at half of the fitted maximal effect;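 further: wild-type HCT-116 cells with endogenous class I/II HDAC activity; nearly all actives have a fitted effect of over 45% in size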
Outline: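 Relative class I and II HDAC activity is taken from the luminogenic signal in HCT-116 cells, with compound exposure 2 hr and reagent development 30 min at room temperature.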

[5] = qHTS assay to identify small molecule HDAC inhibitors - cell viability counter screen (AID 1259365); further: series mostly up to about 92 µM; nearly all actives have a fitted effect of over 50% in size
Outline: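 Viability readout: CellTiter-Glo luminescence. Wild-type HCT-116 cells, 2hr compound treatment following overnight attachment at 37 C.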

[6] = qHTS assay to identify small molecule agonists of the sonic hedgehog signaling (Shh) pathway - cell viability counter screen (AID 1259366); further: nearly all actives have a fitted effect of over 50% in size
Outline: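 Viability measured fluorometrically (CellTiter-Fluor, 1hr, 37C) in 3T3 Gli1-Luc reporter cells after 23hr compound exposure within a 24hr incubation at 37C/5% CO2.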

[7] = qHTS assay to identify small molecule antagonists of the sonic hedgehog signaling (Shh) pathway - cell viability counter screen (AID 1259367); further: nearly all actives have a fitted effect of over 55% in size
Outline: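 Seed 3T3 Gli1-Luc cells at 2,000 per well; incubate 4 hr; add compound in DMSO, then conditioned medium; incubate at 37C with 5% CO2; add CellTiter-Fluor after 23 hr; read fluorescence 1 hr later.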

[8] = qHTS assay to identify small molecule agonists of the sonic hedgehog signaling (Shh) pathway (AID 1259368; calls by dose curve;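 further: NIH/3T3-derived 3T3Gli1-Luc cells carrying a stable Gli1-driven firefly luciferase reporter; series mostly up to about 92 µM; nearly all actives have a fitted effect of over 15% in size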)
Outline: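 Mouse fibroblast (NIH/3T3) reporter cells with stably integrated Gli1-Luc were treated 24 hr with compound; firefly luciferase luminescence served as the read-out.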

[9] = qHTS assay to identify small molecule antagonists of the sonic hedgehog signaling (Shh) pathway (AID 1259369; calls by dose curve; further: nearly all actives have a fitted effect of over 45% in size; further: potency means the concentration at half of the fitted maximal effect)
Outline: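 Conditioned medium drives Shh signalling in 3T3Gli1-Luc cells; compounds in DMSO co-applied, 24hr at 37 C, then luciferase luminescence.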

[10] = target: Estrogen receptor beta (Homo sapiens) (UniProt Q92731); assay: qHTS assay to identify small molecule agonists of the estrogen receptor beta (ER-beta) signaling pathway (AID 1259377; active means well fitted activation curve with a large enough effect in the signal ratio in the repeat runs, not every such curve was filed as active; the % refers to the signal ratio)
Sequence of Estrogen receptor beta (Homo sapiens) (Q92731 whole entry, looked up): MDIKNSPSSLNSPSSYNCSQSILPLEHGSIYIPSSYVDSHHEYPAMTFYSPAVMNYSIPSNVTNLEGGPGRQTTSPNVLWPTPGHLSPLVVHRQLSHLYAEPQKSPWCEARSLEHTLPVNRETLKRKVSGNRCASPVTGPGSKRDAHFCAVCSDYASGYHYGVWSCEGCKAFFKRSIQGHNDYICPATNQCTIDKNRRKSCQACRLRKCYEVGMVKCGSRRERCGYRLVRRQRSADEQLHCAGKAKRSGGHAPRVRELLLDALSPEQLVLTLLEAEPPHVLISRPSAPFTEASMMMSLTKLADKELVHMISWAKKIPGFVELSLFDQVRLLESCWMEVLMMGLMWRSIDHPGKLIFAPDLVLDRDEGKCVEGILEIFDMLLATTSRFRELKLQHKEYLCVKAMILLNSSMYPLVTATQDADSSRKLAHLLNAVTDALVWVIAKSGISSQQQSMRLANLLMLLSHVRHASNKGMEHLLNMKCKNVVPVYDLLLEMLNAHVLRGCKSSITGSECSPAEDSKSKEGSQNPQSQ
Outline: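 A UAS-controlled beta-lactamase reporter in ER-beta-UAS-bla HEK293T cells reports receptor activation. Compounds act for 16 hr at 37C in 2% charcoal-stripped serum, and a FRET substrate is read by fluorescence after 2 hours.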

[11] = target: Estrogen receptor beta (Homo sapiens) (UniProt Q92731); assay: qHTS assay to identify small molecule antagonists of the estrogen receptor beta (ER-beta) signaling pathway (AID 1259378; active means well fitted inhibition curve with a large enough effect in the signal ratio in the repeat runs, not every such curve was filed as active; the % refers to the signal ratio)
Outline: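 ER-beta-UAS-bla HEK293T cells in 2% charcoal-stripped FBS medium treated with compound plus 1nM final 17-beta-estradiol for 16 hr at 37C. Beta-lactamase reporter read by FRET substrate fluorescence after 2 hours at room temperature.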

[12] = qHTS assay to identify small molecule agonists of the androgen receptor (AR) signaling pathway in the presence of an antagonist - cell viability counter screen (AID 1259379); further: nearly all actives have a fitted effect of over 25% in size; further: potency means the concentration at half of the fitted maximal effect
Outline: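 A CellTiter-Fluor read-out measured viability of MDA-kb2 reporter cells (MMTV promoter with AR and GR response elements). Treatment: nilutamide 3.0uM final with compounds at 15 concentrations, 16 hr, 37C, 0% CO2.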

[13] = qHTS assay to identify small molecule agonists of the estrogen receptor beta (ER-beta) signaling pathway - cell viability counter screen (AID 1259380); further: nearly all actives have a fitted effect of over 30% in size
Outline: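 Cells used were ER-beta-UAS-bla HEK293T in medium with 2% charcoal-stripped FBS. They were treated for 16 hr at 37C. Viability came from CellTiter-Glo luminescence.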

[14] = qHTS assay to identify small molecule antagonists of the estrogen receptor beta (ER-beta) signaling pathway - cell viability counter screen (AID 1259382); further: series mostly up to about 92 µM; nearly all actives have a fitted effect of over 55% in size
Outline: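 Agonist-stimulated (1nM E2) ER-beta-UAS-bla HEK293T cells are incubated with library compounds for 16 hr at 37C. Cell viability is then assessed in the reporter-assay wells by adding CellTiter-Glo and reading luminescence after 30 min.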

[15] = target: Estrogen receptor (Homo sapiens) (UniProt P03372); assay: qHTS assay to identify small molecule agonists of the estrogen receptor alpha (ER-alpha) signaling pathway in the presence of an antagonist (AID 1259383; calls by dose curve; further: top concentration of the series differs between compounds; nearly all actives have a fitted effect of over 15% in size)
Outline: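 Using VM7Luc4E2 cells seeded 24hr before treatment, antagonist ICI-182,780 (10.0nM final) was added, followed by compounds at 15 concentrations. Plates incubated 22hr; ONE-Glo luminescence quantified reporter activity.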

[16] = qHTS assay to identify small molecule agonists or antagonists of the thyroid stimulating hormone receptor (TSHR) signaling pathway - wild type cell line counter screen (AID 1259384; calls by dose curve)
Outline: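 Wild-type Hek293 cells, 800/well, 18 h at 37C, then compound with Ro20-1724 for 30 min RT. cAMP by HTRF (cAMP-d2/anti-cAMP cryptate), 1 h RT, fluorescence read. 15 concentrations, triplicates.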

[17] = qHTS assay to identify small molecule phospholipidosis (PLD) inducers (AID 1259344; active means well fitted curve in the direction sought with a large enough effect; an effect the other way counts as inactive or inconclusive)
Outline: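 Quantitative HTS in HepG2: compound plus LipidTOX Red dye for 24 h, paraformaldehyde fixation with Hoechst 33342, widefield high-content imaging; amiodarone as positive and DMSO as negative control.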

Row | Compound | Potency [1] | outcome [2] | Potency [3] | Potency [4] | outcome [5] | Potency [6] | Potency [7] | outcome [8] | Potency [9] | Potency [10] | outcome [11] | Potency [12] | Potency [13] | outcome [14] | outcome [15] | outcome [16] | Potency [17]
1 | C=C(C)C(=O)OCC(CC)CCCC (centres undefined) | inactive | inactive | 22.1 µM (active) and inactive | inactive | inactive | inactive | inactive | inactive | inactive | inactive | inactive | 55.5 µM (active) and inactive | inactive | inactive | inactive | inactive | –
2 | C=CC(=O)OCC(CC)CCCC (centres undefined) | inactive | inactive | – | inactive | inactive | inactive | inactive | inactive | inactive | inactive | inactive | inactive | inactive | inactive | – | inactive | –
3 | CNc1cnn(-c2cccc(C(F)(F)F)c2)c(=O)c1Cl | inactive | inactive | – | inactive and 30.6 µM (active) | – | inactive | inactive | inactive | inactive | inactive | inactive | inactive | inactive | inactive | – | – | –
4 | O=[N+]([O-])c1ccc(Cl)cc1 | inactive | inactive | – | inactive | – | inactive | inactive | inactive | 42.9 µM (active) and inactive | inactive | inactive | inactive | inactive | inactive | – | inactive | –
5 | OCC(O)CCl (centres undefined) | inactive | inactive | inactive | inactive | inactive | inactive | inactive | inactive | inactive | – | – | inactive | inactive | inactive | inactive | inactive | –
6 | CN(C)CCC#N | inactive | inactive | inactive | inactive | inactive | inactive | inactive | inactive | inactive | inactive | inactive | inactive | inactive | inactive | inactive | – | –
7 | C/C=C/c1ccc2c(c1)OCO2 | inactive | inactive | – | inactive | inactive | inactive | inactive | inactive | inactive | – | – | inactive | inactive | inactive | – | inactive | –
8 | Cc1cccc(C)c1NC(=O)CN1CCCC1=O | inactive | inactive | inactive | inactive | – | inactive | inactive | inactive | inactive | inactive | inactive | inactive | inactive | inactive | inactive | – | inactive
9 | CNC(=O)O/N=C/C(C)(C)S(C)=O (centres undefined) | inactive | inactive | inactive | inactive | inactive | inactive | inactive | inactive | 39.1 µM (active) and inactive | inactive | inactive | inactive | inactive | inactive | inactive | inactive | –
10 | O=C(O)COc1ccccc1 | inactive | inactive | inactive | inactive | – | inactive | inactive | inactive | inactive | inactive | inactive | inactive | inactive | inactive | inactive | inactive | inactive
11 | CCOC(=O)CC(SP(=O)(OC)OC)C(=O)OCC (centres undefined) | inactive | inactive | – | inactive | inactive | inactive | inactive | inactive | inactive | inactive | inactive | inactive | inactive | inactive | – | inactive | –
12 | Sc1ccccc1 | inactive | inactive | inactive | inactive | – | inactive | inactive | inactive | inactive | – | – | inactive | inactive | inactive | inactive | inactive | –
13 | CNCC(O)c1ccc(O)cc1 (centres undefined) | inactive | inactive | inactive | inactive | – | inactive | inactive | inactive | inactive | inactive | inactive | inactive | inactive | inactive | inactive | inactive | inactive
14 | C=CCN=C=S | inactive | inactive | inactive | inactive | – | inactive | inactive | inactive | inactive | – | – | inactive | inactive | inactive | inactive | inactive | inactive
15 | Cc1cccc(C)c1N | inactive | inactive | inactive | inactive | inactive | inactive | inactive | inactive | inactive | inactive | inactive | inactive | inactive | inactive | inactive | inactive | –
16 | CC[N+](=O)[O-] | inactive | inactive | – | inactive | – | inactive | inactive | inactive | inactive | inactive | inactive | inactive | inactive | inactive | – | inactive | –
